Assay results reported in PubChem BioAssay AID651818 (Broad Institute, 2012).
Entries with a potency or affinity are not part of this list. Inconclusive results are not listed. Calls of active or inactive are those of the source. Rule as the data show it: inconclusive = activity change below about -55%; inactive = above that.

Test: intracellular Trypanosoma cruzi inhibitors in host cells – cell-based, plate reader, cherry-pick samples, set 3, dose response (AID 651818)
Details: series mostly up to 10 µM

| Structure (SMILES) | outcome |
| --- | --- |
| C[C@@H]1CN([C@H](C)CO)C(=O)c2cccc(NS(=O)(=O)c3cn(C)cn3)c2O[C@@H]1CN(C)Cc1ccncc1 | inactive |
| C[C@H](CO)N1C[C@H](C)[C@@H](CN(C)S(=O)(=O)c2ccc(Cl)cc2)Oc2c(NC(=O)c3cnccn3)cccc2C1=O | inactive |
| C[C@H](CO)N1C[C@H](C)[C@H](CN(C)Cc2ccc3c(c2)OCO3)Oc2c(NC(=O)Nc3ccc(F)cc3)cccc2C1=O | inactive |
| C[C@H](CO)N1C[C@H](C)[C@H](CN(C)C(=O)Nc2ccccc2)Oc2c(NC(=O)Nc3ccc(C(F)(F)F)cc3)cccc2C1=O | inactive |
| C[C@@H]1CN([C@@H](C)CO)C(=O)c2cccc(N(C)C)c2O[C@H]1CN(C)Cc1ccc2c(c1)OCO2 | inactive |
| C[C@@H]1CN([C@@H](C)CO)C(=O)c2cccc(NS(=O)(=O)c3cn(C)cn3)c2O[C@H]1CN(C)C(=O)Nc1ccc2c(c1)OCO2 | inactive |
| C[C@@H]1CN([C@@H](C)CO)C(=O)c2cccc(NS(=O)(=O)c3ccccc3)c2O[C@@H]1CN(C)CC1CC1 | inactive |
| C[C@H](CO)N1C[C@H](C)[C@@H](CN(C)C(=O)Nc2ccc(C(F)(F)F)cc2)Oc2c(NS(=O)(=O)c3ccc(Cl)cc3)cccc2C1=O | inactive |
| Cc1ccc(S(=O)(=O)N(C)C[C@H]2Oc3c(NC(=O)Nc4c(C)noc4C)cccc3C(=O)N([C@@H](C)CO)C[C@H]2C)cc1 | inactive |
| C[C@H](CO)N1C[C@H](C)[C@@H](CN(C)S(=O)(=O)c2ccc(F)cc2)Oc2c(NC(=O)C3CCOCC3)cccc2C1=O | inactive |
| Cc1ccc(S(=O)(=O)Nc2cccc3c2O[C@H](CN(C)CC2CCCCC2)[C@@H](C)CN([C@H](C)CO)C3=O)cc1 | inactive |
| C[C@@H]1CN([C@@H](C)CO)C(=O)c2cccc(NS(=O)(=O)c3cn(C)cn3)c2O[C@H]1CN(C)C(=O)Nc1ccc(F)cc1 | inactive |
| C[C@@H]1CCCCO[C@@H](CN(C)Cc2ccc(C(F)(F)F)cc2)[C@@H](C)CN([C@H](C)CO)C(=O)c2cc(NC(=O)Nc3ccc4c(c3)OCO4)ccc2O1 | inactive |
| Cc1noc(C)c1S(=O)(=O)N(C)C[C@@H]1Oc2c(NS(=O)(=O)c3cn(C)cn3)cccc2C(=O)N([C@H](C)CO)C[C@@H]1C | inactive |
| C[C@@H]1CN([C@@H](C)CO)C(=O)c2cccc(NS(C)(=O)=O)c2O[C@H]1CN(C)C(=O)NC1CCCCC1 | inactive |
| C[C@H](CO)N1C[C@H](C)[C@H](CN(C)S(C)(=O)=O)Oc2c(NS(=O)(=O)c3ccc(Cl)cc3)cccc2C1=O | inactive |
| Cc1noc(C)c1S(=O)(=O)Nc1cccc2c1O[C@@H](CN(C)CC1CC1)[C@@H](C)CN([C@H](C)CO)C2=O | inactive |
| CC(C)NC(=O)N(C)C[C@@H]1Oc2c(NS(=O)(=O)c3ccc(F)cc3)cccc2C(=O)N([C@H](C)CO)C[C@@H]1C | inactive |
| CC(C)NC(=O)Nc1cccc2c1O[C@@H](CN(C)Cc1ccc(C(F)(F)F)cc1)[C@@H](C)CN([C@H](C)CO)C2=O | inactive |
| C[C@H](CO)N1C[C@H](C)[C@H](CN(C)C(=O)NC2CCCCC2)Oc2c(NS(=O)(=O)c3ccc(F)cc3)cccc2C1=O | inactive |
| C[C@H]1CN([C@@H](C)CO)C(=O)c2cccc(NS(=O)(=O)c3cccs3)c2O[C@@H]1CN(C)C(=O)NC1CCCCC1 | inactive |
| Cc1noc(C)c1NC(=O)N(C)C[C@@H]1Oc2c(NC(=O)NC3CCCCC3)cccc2C(=O)N([C@@H](C)CO)C[C@@H]1C | inactive |
